# Measurements as given in ChEMBL document CHEMBL3988442, “University of Dundee, Small-Polar-MMV Screening Library” (2021).
# Hit rate of the full screen: of about 48,000 compounds, about 13,000 (27%) showed an effect of 50% or more. Some of the results follow.
# System: Wolbachia pipientis
# Test: Anti-Wolbachia Cell-Based Screen
# Format: functional
# Parameters: scale not given: in the data most compounds retested in dose-response had high values
# Details: 5 µM
row,Structure (SMILES),Percent Effect [%]
1,CN1CCN(Cc2c(-c3ccco3)[nH]c3ncccc23)CC1,119.4
2,CCC(NC1CSCCSC1)c1ccc(S(C)(=O)=O)cc1 (stereo unspecified),107.2
3,Cc1ncnc2c1CCN(Cc1ccc3c(c1)OCO3)CC2.O=C(O)C(F)(F)F,-11
4,COc1cccc2c1OCC(CNC(=O)Cc1csc(C(C)=O)c1)C2 (stereo unspecified),-8.032
5,CC(C)C(=O)N1CCc2c(CN(C)Cc3ccco3)cncc2C1.Cl.Cl,107
6,CN1CCN(Cc2cnn(-c3ccc(F)cc3)c2)[C@H]2CS(=O)(=O)C[C@H]21,-6.219
7,CC(=O)N1CCN(C(=O)NCc2csc(Br)c2)CC1,1.629
8,COc1cc2[nH]c(=O)c(CN3CCC[C@@H]3C(N)=O)cc2c(OC)c1OC,-9.081
9,CN(CC1CCN(CCO)CC1)CC(O)c1ccc(F)cc1 (stereo unspecified),8.04
10,CCc1nnc(SCC(=O)Nc2cc(C(C)(C)C)nn2C)[nH]1,-3.815
11,Fc1ccc(CN2CCO[C@H]3[C@H](OCc4ccncc4)CC[C@@H]32)cc1.O=C(O)C(F)(F)F.O=C(O)C(F)(F)F,140.9
12,CN1CCN(C2CCN(C(C(N)=O)c3ccccc3)CC2)C1=O (stereo unspecified),-3.145
13,COc1ccc(N2CCCN(C(=O)Cc3csc(C)n3)CC2)cc1,-1.36
14,CCc1c(C)nc2ccccc2c1N1CCC(NC(C)=O)CC1,12.09
15,CC(NC1(CNC(=O)OC(C)(C)C)CCOCC1)c1ccccc1 (stereo unspecified),3.949
16,COc1ccccc1N1CCN(C(=O)CCn2nnnc2C)CC1(C)C,3.802
17,CC(NC(=O)NCCCc1n[nH]c(N)c1C#N)c1ccccc1 (stereo unspecified),11.96
18,CCN1CCC(=O)N(C)Cc2cc(F)ccc21,110.2
19,Cc1cnc(C(=O)N2CCN(C(=O)C(C)C)[C@@H]3CS(=O)(=O)C[C@@H]32)cn1,-9.288
20,CS(=O)(=O)N[C@@H]1COC[C@@H]2CN(Cc3ccoc3)C[C@@H]21,104.1
21,c1ccc(-c2nnc(CN3CCCC3Cn3cncn3)o2)cc1 (stereo unspecified),126.9
22,O=C(C1CCCO1)N1C[C@@H]2CCN(c3cnccn3)C[C@@H]2C1.O=C(O)C(F)(F)F (stereo partly specified),102.5
23,Cn1ccnc1C1CCN(CCC2CCOC2)CC1 (stereo unspecified),-2.458
24,Cc1ccc(C(N)c2cccc(S(C)(=O)=O)c2)cc1 (stereo unspecified),1.85
25,CCc1ccc(NC(=O)N2C[C@H]3C[C@H](C(=O)NC4CCC4)[C@@H](C2)O3)cc1,117.1
26,COc1ccccc1C1CNC(=O)c2nc(-c3cnn(C)c3)[nH]c2C1 (stereo unspecified),-3.18

row,Structure (SMILES),Percent Effect [%]
1,Cc1nc(C)n(CC2CCCCN2c2ncnc3ccsc23)n1 (stereo unspecified),109.8
2,Fc1cnc(N2CCO[C@H]3[C@H](OCC4CCOCC4)CC[C@@H]32)nc1.O=C(O)C(F)(F)F,113.1
3,CN(C)Cc1nnc(C2CCCN(Cc3ccc(Cl)s3)C2)n1C (stereo unspecified),-1.038
4,CC(C)C1CN(C(=O)c2ccc(N3CCCC3)nc2)CCS1 (stereo unspecified),-8.119
5,N#Cc1ccnc(N2CCN(C(=O)Cc3ccc4c(c3)CCO4)CC2)c1,-0.6491
6,O=C(Nc1ccccc1)N1C[C@H]2CC[C@@H]1CN(Cc1ccccc1)C2,-24.67
7,COc1cc2c(cc1-c1nc3c(cnn3C(C)C)[nH]1)OCO2,0.2831
8,COC1CCN(S(=O)(=O)N2CCCC(c3cccc(C(=O)O)c3)C2)CC1 (stereo unspecified),12.84
9,Cn1nc2c(cc1=O)CN(Cc1nc(-c3ccoc3)no1)CC2,-6.043
10,C1CC(CN2CCOCC3(CCN(C4CCOCC4)C3)C2)CCO1 (stereo unspecified),-8.937
11,O=C(CSc1nnc[nH]1)NCc1sccc1Br,-6.223
12,CC(NCc1ccncc1)c1ccc(N2CCN(C)CC2)c(F)c1.Cl (stereo unspecified),1.312
13,O=C(NCc1csc2ccccc12)NCC1(O)CCSC1 (stereo unspecified),-14.62
14,NC(=O)C1(CCCc2ccccn2)CCCN(Cc2ccncc2)C1 (stereo unspecified),119.7
15,CC1CCCCN1C(=O)c1cn(-c2ccc(C(F)(F)F)cn2)nn1 (stereo unspecified),-15.67
16,COCC(=O)NCCc1nc(N(C)C)ncc1-c1ccncc1,144
17,CC(C)COC(=O)N1CCCN(C(=O)c2ccnc(N(C)C)c2)CC1,6.425
18,COc1ccc(N(C(=O)c2ccccn2)C(C)C)cc1F,1.663
19,CC(C)c1noc(-c2ccc(NCc3noc(C(C)C)n3)nc2)n1,-9.684
20,Cc1ccc(N2Cc3nc(=O)[nH]n3C2=O)cc1,-1.797
21,Cc1cccc(N2N=C(C(=O)NC(C)Cn3cccn3)CCC2=O)c1 (stereo unspecified),-20.26
22,Cc1cc(CN(C)C(=O)C(c2ccccc2C)N(C)C)on1 (stereo unspecified),-6.719
23,Cc1cc(C)n(CCN2CCOC(CNc3cccnn3)C2)n1 (stereo unspecified),103.1
24,Cl.Cl.O=C(CN1CCN(CC(O)C2CC2)CC1)NCc1ccc(F)cc1 (stereo unspecified),3.1
25,O=C1NCc2ccccc2CC12CCN(Cc1ccccc1Cl)CC2,119.1
26,CC(C)CN(Cc1cnn(C)c1)C(=O)C1COc2ccccc2C1 (stereo unspecified),-20.05

row,Structure (SMILES),Percent Effect [%]
1,CCCN1C[C@H]2CC[C@@H]1CN(Cc1cccc(-n3cccn3)c1)C2,-7.313
2,COc1cccc2cc(CNCc3ccnc(N4CCOCC4)c3)oc12,-10.04
3,CCC[C@H]1CN(CCS(C)(=O)=O)C[C@@H]1NC(=O)c1ccn(C)n1,-3.531
4,Cn1cc(N2CC3(CCN(S(C)(=O)=O)C3)CC2=O)cn1 (stereo unspecified),-6.805
5,O=C(CCCNC(=O)C1CCCO1)Nc1ccc(Cl)cc1 (stereo unspecified),123.9
6,CCOc1c(Cl)cc(Cl)cc1CNCCCn1ccnc1,7.909
7,Cc1cc(NCc2csc(-c3ccco3)n2)ccc1C(N)=O,-17.43
8,CNC(=O)c1ccc(C(=O)N2CCCC(n3cc(C)cn3)C2)cn1 (stereo unspecified),-2.2
9,Cn1cnc2c1C(COCC1CCOCC1)CN(C(=O)c1ccco1)C2.O=C(O)C(F)(F)F (stereo unspecified),-6.702
10,O=C(O)C(F)(F)F.O=C1NC2(CCN(C(=O)c3ccccc3)CC2)CC1c1cccnc1 (stereo unspecified),-9.682
11,Cc1cnn(CC2CCCN2C(=O)c2cc(C)nc3[nH]nc(C)c23)c1 (stereo unspecified),150.6
12,CN(C)CCNc1ccc(-c2nc(COc3ccccc3)no2)cn1,-0.8633
13,[O-][S+](CCN1CCc2[nH]nc(C(F)(F)F)c2C1)c1ccccc1 (stereo unspecified),-3.726
14,CCc1n[nH]c(SCC(=O)N2C[C@@H]3CC[C@H](C2)N(CC=C(C)C)C3)n1,12.53
15,CN(C)[C@@H]1CCN(c2ncc(F)cn2)[C@H]1Cc1ccncc1.O=C(O)C(F)(F)F.O=C(O)C(F)(F)F,2.593
16,Cc1ccc(OC2(C(=O)O)CCN(C(=O)c3cccc(F)c3)CC2)cn1,1.243
17,Cc1nc(C)n(CC2CCCN2CCCOc2ccc(F)cc2)n1 (stereo unspecified),2.053
18,CC(C)Nc1ncccc1C(=O)NC1CC(=O)N(CC(F)(F)F)C1 (stereo unspecified),5.646
19,O=C(Cc1cccs1)N1CCc2nnc(COc3cncnc3)n2CC1,-9.187
20,CCS(=O)(=O)Nc1ccc2c(c1)OCC(C)(C)C(=O)N2C,121.3
21,Cc1ccccc1CN1CCCC1c1cncc(Nc2nncs2)n1 (stereo unspecified),132.3
22,O=C(C1CCCC1)N1CCCC(c2cccc(-n3ccnc3)n2)C1 (stereo unspecified),109.1
23,O=C(O)c1ccc2c(c1)C1(CCCCC1)CN2C(=O)c1cccs1,-9.46
24,CC(C)n1cnnc1CN(C)C(=O)c1cc(COc2ccccc2)[nH]n1,-4.684
25,O=c1ccc2c(n1Cc1cccnc1)CCC(NCc1cccnc1)C2 (stereo unspecified),-5.878
26,COc1cc(N2C[C@H]3OCC[C@H]3[C@H](C(=O)NC3CC3)C2)ncn1,-4.655

row,Structure (SMILES),Percent Effect [%]
1,CCC1=N[C@@]2(CC[C@@H]3CN(C(=O)NCc4ccccc4)C[C@@H]32)C(=O)N1C,-13.65
2,CC1CCCN(S(=O)(=O)NCc2ccccc2Cn2cncn2)C1 (stereo unspecified),105.5
3,CCn1ncnc1C(C)NC(=O)C1CCN(Cc2ccco2)CC1 (stereo unspecified),-16.37
4,Cc1cc(C)nc(NC(=O)C(C)Oc2ccc3c(c2)OCO3)n1 (stereo unspecified),15.82
5,CC(C)c1nccn1C(C)C(=O)NC1Cc2ccccc2C1 (stereo unspecified),10.2
6,Cc1nc(C)c(C)c(NCCSCc2[nH]cnc2C)n1,-16.36
7,Cn1cc(CN2CCCC(CCCc3ccccn3)(C(N)=O)C2)cn1 (stereo unspecified),84.15
8,COc1ccc(F)cc1-n1cnc(CCNC(C)=O)c1,-9.257
9,Cc1cccc(CC(=O)N2CCN(c3nccn3C)CC2)c1.Cl,119.3
10,COC(=O)c1ccc(N2CCN(CCN3CCOCC3)C(C)C2)cc1 (stereo unspecified),-3.012
11,CNC(=O)c1cccc(NC(=O)c2ccnc(N(C)C)c2)c1C,-1.756
12,NS(=O)(=O)c1cc(C(=O)N2CCCC(n3ccnc3)C2)cs1 (stereo unspecified),104.4
13,CN(C)C(=O)c1ccc2c(c1)N(C)C(CC(=O)NCc1ncc[nH]1)CO2 (stereo unspecified),-21.18
14,C=Cc1ccc(C(=O)NC2CCCc3nc(N(C)C)ncc32)cc1 (stereo unspecified),4.134
15,CC(C)c1noc(CCC(=O)NCC2CCS(=O)(=O)C2)n1 (stereo unspecified),6.847
16,CC(C)(C)c1cn2c(n1)C(CNCc1cnn3ccccc13)CCC2 (stereo unspecified),3.116
17,CCc1nnc2n1CCN(C(=O)c1ccc3c(c1)NC(=O)CO3)C2,-1.668
18,Cc1cc(C)n(-c2ccc(C(=O)NCC(CO)Cc3cccs3)cc2)n1 (stereo unspecified),87.25
19,Cc1cc(C)n(C2CCCN(C(=O)CCNS(C)(=O)=O)C2)n1 (stereo unspecified),0.7954
20,Cc1ccc(N2CCN(C(=O)CCC(F)(F)F)C(C)C2)cc1 (stereo unspecified),17.59
21,Cc1ncsc1CN1CCOC(C)(C(=O)N(C)C)C1 (stereo unspecified),112.2
22,CN1CCN(C(=O)NCCNc2ncccn2)Cc2ccccc21,4.872
23,CCOC(=O)N1CCC(NC(=O)c2cccc(C3CCCNC3)c2)CC1 (stereo unspecified),94.34
